# Measurements from PubChem BioAssay AID1778 (Sanford-Burnham Center for Chemical Genomics, 2009).
# The campaign covered roughly 290,000 compounds. About 260 (0.09%) were called active. The sample holds actives, similar compounds and a random draw of the others, so the mix is not that of the screen. No stated cut-off is given here; in the data, active means inhibition above about 50%; inactive means the rest. Potency and affinity values are given separately.
# Biological target: Kappa-type opioid receptor (Homo sapiens) (UniProt P41145)
# Assay: kappa opioid receptor blockers – cell-based, luminescence, uHTS (AID 1778)
# Settings: KOR beta-arrestin recruitment, antagonist mode, hits give high values; at 10 µM unless noted
# Kappa-type opioid receptor (Homo sapiens), sequence (P41145 whole entry, looked up): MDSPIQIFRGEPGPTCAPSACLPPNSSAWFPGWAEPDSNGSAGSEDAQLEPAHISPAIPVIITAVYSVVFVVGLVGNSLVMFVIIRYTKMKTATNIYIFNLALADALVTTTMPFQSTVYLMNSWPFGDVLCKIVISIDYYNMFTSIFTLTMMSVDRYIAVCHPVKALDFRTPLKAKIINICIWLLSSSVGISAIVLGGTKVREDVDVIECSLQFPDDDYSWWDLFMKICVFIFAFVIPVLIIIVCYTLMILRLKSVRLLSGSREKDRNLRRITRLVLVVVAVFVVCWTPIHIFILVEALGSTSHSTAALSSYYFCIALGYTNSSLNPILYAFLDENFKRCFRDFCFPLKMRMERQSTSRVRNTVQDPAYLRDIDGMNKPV
row,SMILES,inhibition
1,O=C(OCn1ncc(Br)c(Br)c1=O)c1c(F)cccc1F,28% (inactive)
2,Cc1ccc(NC(=O)Cn2cc(S(=O)(=O)c3ccc(F)cc3)c(=O)c3cc(F)ccc32)cc1,-36.8% (inactive)
3,OCC1(Cc2cccc(Cl)c2)CCCN(Cc2sc(N3CCCC3)nc2Cl)C1 (centres undefined),-39.6% [at 20 µM] (inactive)
4,CC(C)CCn1nnnc1CN1CCN(c2ccc(F)cc2)CC1,-16.4% [at 20 µM] (inactive)
5,CCCn1c2ccccc2c2cnn(CC(=O)NCCN(C)C)c(=O)c21,-19% (inactive)
6,O=C(Nc1ccc(CN2CCS(=O)(=O)CC2)cc1)c1ccccc1,0.1% (inactive)
7,O=C(CNCCc1ccc(F)cc1)Nc1cc(F)ccc1F,-1.9% (inactive)
8,CCn1c(CNC(=O)c2ccco2)nnc1SCC(=O)Nc1cc(C(F)(F)F)ccc1Cl,1.4% (inactive)
9,Oc1ccc(N=Nc2ccc3c(c2)OCCO3)c2cccnc12,68.5% (active)
10,CCc1cc2c(=O)[nH]c(Cc3ccccc3)nc2s1,-15.3% (inactive)
11,CCOc1ccc(/C=C2\SC(=S)N(C(C(=O)O)c3ccccc3)C2=O)cc1OC (centres undefined),9.7% (inactive)
12,CC(=O)NC(Cc1cc(C)ccc1C)C(=O)N1CCN(C(=O)c2ccc([N+](=O)[O-])cc2)CC1 (centres undefined),-2.4% (inactive)
13,Cc1nc(Cl)c(C(=O)NCc2ccccc2)c(C)c1[N+](=O)[O-],13.7% (inactive)
14,Cc1ccc(CNC(=O)C2CCCN(c3nc(C)cc(C)n3)C2)cc1 (centres undefined),-35.8% [at 20 µM] (inactive)
15,CSc1ccc(NC(=O)N2CC=C(n3c(=O)[nH]c4ccccc43)CC2)cc1,90.6% (active)
16,N#C/C(=C\c1ccco1)C(=O)NCc1ccccc1,7.2% (inactive)
17,Cn1ccnc1Sc1cc(NCCCO)c([N+](=O)[O-])c2nonc12,41.5% (inactive)
18,Cc1cc(NC(=O)c2cc(C3CC3)on2)n(-c2ccccc2)n1,-9.5% (inactive)
19,COc1ccccc1N1CCN(Cc2cc3c(cc2Br)OCCO3)CC1,-44.1% (inactive)
20,CCCOc1ccc(C(=O)NNC(=S)NC(C)=O)cc1,19.1% (inactive)
21,CCCN1C(=O)/C(=C\C=C2/Sc3ccccc3N2CC)SC1=S,-42.6% [at 20 µM] (inactive)
22,O=C1c2ccccc2C(=O)N1c1ncc(Cc2ccc(Cl)cc2)s1,-50.6% (inactive)
23,CN1/C(=C\C=C2/C(=O)Oc3ccccc3C2=O)C(C)(C)c2ccccc21,-18.4% (inactive)

row,SMILES,inhibition
1,O=C1C(=O)N(CCCn2ccnc2)C(c2ccc(Br)cc2)/C1=C(\O)c1ccc2c(c1)OCCO2 (centres undefined),-11.2% (inactive)
2,CC1=C(C#N)C(NC(=O)c2ccco2)(C(F)(F)F)C(=O)N1 (centres undefined),9.4% (inactive)
3,Cc1ccnc(NC(=O)CCC(=O)N(CC(=O)NC2CCCCC2)CC2CCCO2)c1 (centres undefined),11% (inactive)
4,COc1cc(OC)c(OC)cc1/C=N/NC(=S)NCC1CCCO1 (centres undefined),1.1% (inactive)
5,CC1Oc2ccccc2C=C1/C=N/NC(=O)c1ccncc1 (centres undefined),22.3% (inactive)
6,Fc1ccccc1/C=N/Nc1ncnc2ccccc12,10.9% (inactive)
7,Cn1c(=O)[nH]c(=O)c2c1nc(NCCN)n2CCOc1ccccc1,-30.9% [at 20 µM] (inactive)
8,N#C/C(=C\c1ccco1)C(=O)Nn1cnnc1,1% (inactive)
9,Oc1c(I)cc(I)c2cccnc12,-35.5% (inactive)
10,O=c1[nH]c(-c2ccccn2)nc2ccccc12,13.8% (inactive)
11,C=CCn1c(O)c(N=NC(=S)Nc2cccc(C)c2)c2ccccc21,34% (inactive)
12,COc1ccc(-c2c(C)[nH]n3c(=O)c(Cc4ccccc4)c(C)nc23)cc1,-5.1% (inactive)
13,O=C(/C=C/c1ccc([N+](=O)[O-])cc1)Oc1ccc(/C=N/NC(=O)c2ccncc2)cc1,-27.5% (inactive)
14,O=C1CN(C(=O)Cn2ncc(Cl)c(Cl)c2=O)c2ccccc2N1,53.5% (inactive)
15,COC(=O)c1c(NC(=O)/C=C/C(=O)O)sc(Cc2ccccc2)c1C,14.3% (inactive)
16,CCOCCCNC(=O)c1cc(=O)n(Cc2cccc(C)c2)c2ccccc12,3.1% (inactive)
17,COc1ccc(C(=O)N/N=C/c2ccccn2)cc1OC,-42.3% (inactive)
18,CCOC(=O)c1cnn(-c2nc(C)nc3sc4c(c23)CCC4)c1N,-9.9% (inactive)
19,O=C(CNC(=O)c1ccco1)OCC(=O)c1ccc(Br)cc1,-35% (inactive)
20,Oc1c(CN2CCc3ccccc3C2)cc(Cl)c2cccnc12,-4% (inactive)
21,O=[N+]([O-])c1ccc2nc(-c3ccccc3)cc(-c3ccccc3)c2c1,14.3% (inactive)
22,O=C(N/N=C/c1ccccn1)c1ccccc1,30.7% (inactive)
23,Cc1ccc(Cl)cc1NC(=S)Nn1cnnc1,-13.2% (inactive)

row,SMILES,inhibition
1,Nc1c2c(nc3sc4c(c13)CCCCC4)CCCCC2,-28.2% (inactive)
2,CC1(C)CC(=O)C(/C=N/c2ncccc2C(=O)O)=C(O)C1,-24.7% (inactive)
3,C/C(=N/NC(=O)c1ccccn1)c1ccncc1,-12.4% (inactive)
4,Nc1c2c(nc3sc4c(c13)CCCC4)CCCCCC2,-20.4% (inactive)
5,Cn1c(CNC(=O)c2ccco2)nnc1SCC(=O)c1ccccc1,0.9% (inactive)
6,Cc1cn(-c2cc(C(=O)Nc3ccc(C)c(NC(=O)N4CCNC4=O)c3)cc(C(F)(F)F)c2)cn1,-20% (inactive)
7,CC(Oc1ccccc1)C(=O)Nc1nnc(S(=O)(=O)Nc2ccccc2)s1 (centres undefined),-37.1% [at 20 µM] (inactive)
8,C/C(=N\NC(=O)c1cc(-c2cccs2)nc2ccccc12)c1ccccn1,75.1% (active)
9,CCOC(=O)N1CCN(S(=O)(=O)c2ccc(C(=O)N(CCCN(C)C)c3nc4ccc(Cl)cc4s3)cc2)CC1,-7.9% (inactive)
10,COc1ccc(N2C(=S)NC3N2C(=S)NC3(C)c2ccccc2)cc1 (centres undefined),-26.3% (inactive)
11,Cc1ccc(NS(=O)(=O)c2cccc3cccnc23)c(Br)c1,-14.5% (inactive)
12,Oc1[nH]c2ccccc2c1N=NC(=S)N1CCOCC1,63.2% (active)
13,Cc1ccc(-c2onc(C)c2C)cc1S(=O)(=O)N1CC(C)Oc2ccccc21 (centres undefined),-11.7% (inactive)
14,COc1ccc(C)cc1NC(=O)C(Sc1nnc(Nc2cc(C)ccc2OC)s1)c1ccccc1 (centres undefined),-5.6% (inactive)
15,O=C(CSc1ccc2nnc(-c3ccccn3)n2n1)NCc1ccco1,-19.3% (inactive)
16,O=C(Nc1nnc(SCc2ccc(F)cc2)s1)c1cnccn1,-29.3% [at 20 µM] (inactive)
17,CCC1CCCCN1CCCNC(=O)c1csc2c1CCCCC2 (centres undefined),-8.9% (inactive)
18,Cc1ccc(NC(=O)c2cc(N3C(=O)C=CC3=O)ccc2N2CCOCC2)cc1Cl,-45.3% (inactive)
19,C/C(=C\c1ccc(F)cc1)C(=O)c1c(C)cc(C)[nH]c1=O,5.1% (inactive)
20,CCCCC(C(=O)OCC)C(N)Cc1ccc(F)cc1 (centres undefined),65.2% (active)
21,Cc1ccc2oc(Nc3nc(C)c(C)c(C)n3)nc2c1,6.8% (inactive)
22,N#CC(=C1N=c2ccccc2=N1)c1c(O)[nH]c2ccccc12,-33.6% (inactive)
23,COc1ccc(NC(=S)NC(NC(=O)c2cccc3ccccc23)C(Cl)(Cl)Cl)c([N+](=O)[O-])c1 (centres undefined),-86.5% (inactive)

row,SMILES,inhibition
1,O=[N+]([O-])c1ccc(Nc2ccccc2)c2nonc12,7.5% (inactive)
2,C/C(=N\Nc1ncc(Cl)cc1Cl)c1ccc(C#N)cc1,-10% (inactive)
3,Cc1nc(CSc2ccc(Cl)cc2)cs1,1.3% (inactive)
4,Cc1c(C(C)(C)C)s/c(=N/S(=O)(=O)c2ccccc2)n1C,1.7% (inactive)
5,COC(=O)c1ccc(N/N=C/c2cc([N+](=O)[O-])cc(OC)c2O)cc1,-4.6% (inactive)
6,C/C(=N\NC(=O)c1ccccn1)c1ccc(Cl)cc1,-13.1% (inactive)
7,CCOc1ccc(C(=O)/C=C/Nc2ccc(S(=O)(=O)N=C(N)N)cc2)cc1,1% (inactive)
8,COc1ccc(OCc2nnc(SCC(=O)Nc3ccccc3C#N)o2)cc1,-9.7% (inactive)
9,Cc1cc(Cl)ccc1NC(=O)Cn1cncn1,-2.4% (inactive)
10,CCOC(=O)C(=O)N1CCC(Cc2ccccc2)CC1,31.7% (inactive)
11,Cc1ccccc1NC(=O)COC(=O)c1ccc(S(C)(=O)=O)c([N+](=O)[O-])c1,53.9% [at 20 µM] (active)
12,COc1ccc(C(=O)NC2CC3CCCC(C2)N3Cc2ccccc2)cc1 (centres undefined),26.9% (inactive)
13,COCCSc1nnc(NC(=O)CSc2ccccc2)s1,-18.1% (inactive)
14,COc1ccc(NC(=O)CSc2nnnn2-c2ccc(OC)cc2)cc1,-1.3% (inactive)
15,CCOC(=O)N1CCN(c2cc(NCCC(=O)O)c3c4c(onc24)-c2ccccc2C3=O)CC1,-32.6% (inactive)
16,CN(C)c1cc(Nc2cccc(O)c2)c([N+](=O)[O-])c2nonc12,-7.7% (inactive)
17,CCOc1ccc(C(=O)/C=C/Nc2ccc(S(=O)(=O)Nc3onc(C)c3C)cc2)cc1,-11% (inactive)
18,CCOC(=O)c1[nH]c(C)c(C(=O)OCc2c(C)noc2C)c1C,-46% (inactive)
19,C/C(=N\Nc1nc(-c2ccccn2)nc2ccccc12)c1ccc(F)cc1,31.6% (inactive)
20,O=C(O)CCCc1c(-[n+]2ccccc2)[nH]c2ccccc12,5.9% (inactive)
